# Compound activity: PubChem BioAssay, National Center for Advancing Translational Sciences (NCATS)
# TRHR agonist – qHTS for Small Molecule Agonists and Allosteric Enhancers of Human TRH Receptor: Primary Screen for Agonists; hit rate 0.18% among 360,000; TRHR cells, calcium flux fluo-8, FDSS agonist mode; activation, % at 2 µM; AID 493084, 2011; Thyrotropin-releasing hormone receptor (Homo sapiens), P34981; further: 0% is about no effect
#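 In this calcium-flux screen, cells bearing human TRHR are dye-loaded with fluo-8, baselined for 10 cycles, then exposed to library compounds; positive kinetic calcium responses during the agonist phase mark hits, with TRH as control.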
# D1 potentiator – Potentiators of Human D1 Dopamine Receptor: qHTS. D(1A) dopamine receptor (Homo sapiens), P21728. HEK293 TREx D1 cells, calcium flux, dopamine EC20 potentiation. potentiation, % at 10 µM. hit rate 0.036% among 360,000. AID 504651, 2011; in the data active means potentiation above about 30%; further: 0% is about no effect
# Target sequence (P21728 whole entry, looked up): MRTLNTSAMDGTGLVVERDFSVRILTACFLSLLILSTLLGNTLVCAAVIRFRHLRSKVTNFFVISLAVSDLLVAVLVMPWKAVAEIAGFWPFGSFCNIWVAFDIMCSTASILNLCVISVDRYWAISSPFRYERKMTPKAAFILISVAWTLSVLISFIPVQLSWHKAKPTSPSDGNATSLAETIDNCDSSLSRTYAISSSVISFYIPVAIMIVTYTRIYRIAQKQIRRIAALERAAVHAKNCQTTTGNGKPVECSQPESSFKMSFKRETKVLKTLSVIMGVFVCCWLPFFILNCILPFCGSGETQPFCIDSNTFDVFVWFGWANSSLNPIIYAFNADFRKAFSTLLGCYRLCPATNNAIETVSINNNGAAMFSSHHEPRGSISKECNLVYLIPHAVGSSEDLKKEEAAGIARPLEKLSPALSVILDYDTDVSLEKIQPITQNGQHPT
# TRHR enhancer – qHTS for Small Molecule Agonists and Allosteric Enhancers of Human TRH Receptor: Primary Screen for Enhancers | Thyrotropin-releasing hormone receptor (Homo sapiens), P34981 | hit rate 0.66% among 360,000 | enhancement, % at 2 µM | AID 493056, 2011 | TRHR cells, fluo-8 calcium fluorescence, EC20 TRH enhancement; in the data active means enhancement above about 30%; further: 0% is about no effect
#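 Enhancer read-out: after compound pinning and an initial kinetic agonist-mode read, an EC20 of TRH (10 nM final) was injected and fluo-8 calcium signal (Ex 480/Em 530) followed at 1 s/cycle for 100 cycles in TRHR-expressing cells.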
# D1 agonist – Allosteric Agonists of the Human D1 Dopamine Receptor: qHTS | D(1A) dopamine receptor (Homo sapiens), P21728 | HEK293 T-REx D1 cells, calcium flux, agonist mode | activation, % at 2 µM | hit rate 1% among 360,000; further: 0% is about no effect
#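 Inducible HEK293 T-REx D1 cells, force-coupled to calcium signalling, were plated at 4000 cells/well with tetracycline and held overnight at 30 C. After no-wash calcium dye loading, compound-evoked calcium rise over 180 s flagged agonists.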
# D1 antag – Antagonist of Human D 1 Dopamine Receptor: qHTS. D(1A) dopamine receptor (Homo sapiens), P21728. activity change, negative = inhibition, % at 10 µM. hit rate 3.2% among 360,000. HEK293 TREx D1 cells, calcium flux, dopamine EC80; stronger effect = lower value; in the data active means activity change below about -30%; further: on the % scale 0 is the no-effect control and ±100 the full control effect
#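 After overnight tetracycline induction at 30 C, force-coupled D1 HEK293 cells took up a no-wash calcium dye at room temperature. Compounds were added and monitored 180 s, and the response to EC80 dopamine was then recorded.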
# The depositor's hits bear a star; . = not tested or not shown; ! = a repeat was not active. Only some compounds are listed: those with a hit (about 4.7% of all), similar ones and a draw of the others. Unless noted, no stated cut-off is given here; in the data, active means activation above about 30%; inactive means the rest.
SMILES,TRHR agonist,D1 potentiator,TRHR enhancer,D1 agonist,D1 antag
CN(C(=O)c1cc2nc(-c3ccc4c(c3)OCO4)cc(C(F)(F)F)n2n1)c1ccc(OC(F)(F)F)cc1,1,-2,-2,-1,2
Cc1[nH]c2ccccc2c1C(O)CN1CCN(c2cccc(C(F)(F)F)c2)CC1 (centres undefined),0,-15,5,31*,-59*
O=C(NCCn1ccc2ccccc21)c1ccc(Cl)cc1,0,-4,0,0,-34*
Cc1cccc(/C=N/NC(=O)C2CCCNC2=O)c1 (centres undefined),0,-4,2,2,-85*
CC(C)OCCCNc1ncnc2c1cnn2-c1ccccc1,0,-2,33*,0,-37*
Nc1c(C(=O)c2ccccc2)sc(Nc2ccc(Cl)c(Cl)c2)c1C(=O)Nc1ccccc1,0,3,15,8,33
O=C(NCC1(N2CCCCC2)CCCCC1)c1cccc(S(=O)(=O)Nc2ccc(F)cc2)c1,1,-4,-5,5,-38*
CC(C)CC(=O)NC(Nc1ccc([N+](=O)[O-])cc1)C(Cl)(Cl)Cl (centres undefined),1,-3,-3,25,-40*
Cc1ccccc1OCC(=O)OCc1cc(=O)n2nc(C3CCCCC3)sc2n1,0,-7,8,8,7
CC(C)(C)C1CCC2(CC1)NC(CO)(CO)CO2 (centres undefined),1,-1,10,1,-34*
CN(C(=O)COC(=O)C1CCN(S(=O)(=O)c2c(Cl)cccc2Cl)CC1)c1ccccc1,1,-2,-3,18,-32*
COc1ccc(-c2noc(CNS(=O)(=O)c3ccc(Br)cc3)n2)cc1OC,0,1,-9,1,-4
Cn1cc(C[C@H](C(=O)O)N2C(=O)c3ccc(C(=O)O)cc3C2=O)c2ccccc21,0,1,-1,1,-5
CNC(=O)c1sccc1SCc1ccc(Cl)cc1Cl,-1,-8,33*,2,11
Cc1ncc(CN2CCCC(C(=O)Nc3ccc(-c4cccc(F)c4)cc3)C2)cn1 (centres undefined),0,-2,-5,29,-33*
CC(=O)NC(NC(=S)Nc1ccc(S(N)(=O)=O)cc1)C(Cl)(Cl)Cl (centres undefined),0,2,-1,2,0
CCOC(=O)CSc1nc2c([nH]c3ccccc32)c(=O)n1-c1ccc(OCC)cc1,0,1,2,3,8
CSc1ccccc1NC(=O)Nc1cccc(Cl)c1,0,-21,8,16,-40*
Cc1[nH]c2ccccc2c1SCC(=O)N1CCC(C)CC1,-1,-3,0,0,-49*
Cc1ccc(NC(=O)CCc2nc3ccccc3c(=O)[nH]2)cc1S(=O)(=O)N1CCOCC1,0,-5,9,3,1
CCCSc1ncc(Cl)c(C(=O)Nc2sc3c(c2C(=O)NCC)CCCC3)n1,0,-1,-13,-1,3
CC1(Cc2cn(CCC#N)c3ccccc23)OCCO1,0,7,1,3,5
CCOC(=O)c1oc2ccc(S(=O)(=O)n3nc(-c4ccc(C)cc4)cc3N)cc2c1C,1,-1,42*!,1,-9
Cc1noc(-c2ccccc2OCC(=O)Nc2cccc([N+](=O)[O-])c2)n1,-1,-1,-3,0,-14
COc1ccc(/C=C(\NC(=O)c2ccccc2)C(=O)NCc2ccco2)cc1,0,-2,-11,2,-31*
CCOc1ccc(NCc2cccn2-c2nnc(N3CCC(C(=O)NCCc4ccc(OCC)c(OCC)c4)CC3)s2)cc1,0,-6,-13,0,-13
COC(=O)c1cccc(CN2C(=O)SC(Nc3ccc(Br)cc3)C2=O)c1 (centres undefined),0,-2,-5,-1,-12
CCn1cc(C(=O)NC2CCCc3c2cnn3-c2cccc(C)c2C)cn1 (centres undefined),-1,-7,-4,40*,-21
COc1ccc(Cc2nnc(NC(=O)CSc3ccccc3)s2)cc1OC,0,0,-2,10,56
